From PubChem BioAssay
The list is not random: actives were taken first. Their share in the collection is about 13%.
WT yeast gro inh: growth inhibition of WT yeast, mitochondrial fusion screen; inhibition, % at 10 µM; 2.1% of 190,000 active; mitochondrial fusion phenotypic screen, WT strain; in the data active = inhibition above about 58%; tested in S. cerevisiae
RAM inhibit: yeast RAM network inhibition; inhibition, % at 50 µM; 1.8% of 190,000 active; S. cerevisiae dse1pr::URA3 reporter, 5-FOA growth OD615, 2 d; analog-sensitive cbk1-as2 kinase mutant strain;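 active = inhibition above a set limit, 3 SD over mean compound inhibition, cut at about 8.4% in these data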;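 note: 0% = DMSO-only wells with no growth and 100% = 10 µM 1-NA-PP1 full growth; inhibition rescues growth on 5-FOA so higher OD means more RAM inhibition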
Lmaj promast: inhibitors of Leishmania major promastigote growth; inhibition, % at 10 µM; Leishmania major promastigotes, resazurin fluorescence viability; 9% of 200,000 active; AID 1063; in the data active = inhibition above about 50%;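 note: promastigotes grown with compound for 44 hours at 28 °C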
CHOP inhibitor: blocks CHOP induction under ER stress; CHO-K1 CHOP-promoter luciferase, tunicamycin-induced, 15-18 h; inhibition, % at 10 µM; 3.8% of 220,000 active;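 active = compounds that reduced the stress-induced luciferase reporter signal by more than about 70% of percent inhibition, limit read from the data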;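 note: 0% = tunicamycin plus vehicle and 100% = wells without tunicamycin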
Active calls of the source: *; . = not tested or not shown.

SMILES | WT yeast gro inh | RAM inhibit | Lmaj promast | CHOP inhibitor
CC(CN1CCOCC1)OC(=O)c1ccc(Br)cc1 (stereo unspecified) | -13 | 0 | 4 | 92*
O=C(CNC(=O)c1ccc(-c2ccccc2)cc1)OCc1c(F)cccc1Cl | 1 | 4 | -2 | 2
CCC(NS(=O)(=O)c1ccc(C)cc1)C(=O)Nc1ccc(NC(C)=O)cc1 (stereo unspecified) | 0 | 1 | -6 | 4
COc1cc(NC(=O)c2cc(C(C)C)on2)c(OC)cc1Cl | 49 | 6 | 7 | 45
O=C(c1cc(C(=O)N2CCOCC2)c2nc3ccccc3n2c1)c1cc(Cl)cc(Cl)c1O | . | . | . | 17
CCS(=O)(=O)Nc1ccc(C2=NN(C(=O)c3ccco3)C(c3ccc(C)cc3)C2)cc1 (stereo unspecified) | -6 | 6 | 74* | -8
CCC(NC(=O)c1ccccc1NC(=O)c1ccc(OC)cc1)C(=O)N1CCCC1 (stereo unspecified) | -8 | 1 | 1 | 3
Cc1cc(C)c(CN2CCN(Cc3ccc(C)o3)C(CCO)C2)c(-n2cccn2)c1 (stereo unspecified) | 12 | 1 | 5 | 14
Oc1ccc(/C=N/n2c3ccccc3c3ccccc32)cc1 | -2 | 1 | 2 | 91*
CCOc1ccc(CNc2cccc(SC)c2)cc1 | 18 | 0 | 6 | 87*
O=C(NCc1ccccc1F)c1ccc(S(=O)(=O)Nc2cccc(C(F)(F)F)c2)cc1 | -21 | 1 | -1 | 20
Cc1cc(N/N=C/c2cccc(Cl)c2)nc(-n2nc(C)cc2C)n1 | . | . | . | -29
CCOC(=O)c1sc2nc(C)c3c(c2c1N)CC(C)(C)OC3 | -1 | 1 | 9 | 31
CCn1c(C)nc2cc(C(=O)N/N=C/c3cccc(O)c3O)ccc21 | 7 | -1 | 98* | 22
COc1ccc(CNC(=O)C/C(C)=N/NC(=O)C23CC4CC(CC(C4)C2)C3)cc1 | 9 | 3 | -3 | -6
CCc1ccc2[nH]c(=O)c(CN(CCCN3CCOCC3)C(=O)Nc3ccc(F)cc3)cc2c1 | -11 | 2 | 25 | 71*
COc1ccccc1NC(=O)NCc1ccc2c(c1)OCO2 | -10 | 1 | -4 | 20
CC1CCCC(NC(=O)C2CCN(S(=O)(=O)N3CCCCCC3)CC2)C1C (stereo unspecified) | 1 | 3 | 10 | 23
Cc1cccc(Oc2nc(CN3CCOCC3)nc3sc4c(c23)CCCC4)c1 | 32 | 0 | 99* | 61
Cc1cc(C)c2c(c1)/C(=N\N=c1\sc3ccccc3n1C)C(=O)N2 | . | . | . | 69
COc1ccc(NC2=C(Cl)C(=O)N(CCc3ccccc3)C2=O)cc1 | -13 | 4 | -5 | 2
CCC(NC(=O)/C(=C\c1ccc2c(c1)OCO2)NC(C)=O)C(=O)O (stereo unspecified) | -6 | 2 | 40 | -3
CCCOc1ccc(C(=O)NCC(C)(C)N2CCOCC2)cc1 | -18 | 2 | -7 | 6
CCN=C(NCC)SC1CC(=O)N(c2cccc(OC)c2)C1=O (stereo unspecified) | 2 | 3 | -6 | -2
CCCCOc1ccc(NC(=O)Nc2nnc(C)s2)cc1 | . | . | . | -6
SMILES | WT yeast gro inh | RAM inhibit | Lmaj promast | CHOP inhibitor
COc1ccccc1OCC(=O)OCC(=O)Nc1sccc1C(N)=O | -15 | 4 | 53* | 0
CC(C)(C)c1ccc(S(=O)(=O)Nc2cccc(C3OCCCO3)c2)cc1 | 45 | 1 | 86* | 45
CC(Nc1nc(N2CCNCC2)nc2ccccc12)c1ccccc1 (stereo unspecified) | 23 | -1 | 100* | -3
COC(=O)c1nnn(CC(=O)NC(=O)Nc2cccc(Cl)c2C)c1C(=O)OC | 0 | 1 | 6 | 21
Cc1nc2ccc(NC(=O)c3cccc(S(=O)(=O)N(C)c4ccccc4)c3)cc2s1 | 24 | 0 | 99* | 37
COc1ccc(C(c2nnnn2CCc2ccccc2)N2CCN(C3CCCC3)CC2)cc1 (stereo unspecified) | -8 | 0 | 99* | 15
CCCSc1nnc(-c2cccc(S(=O)(=O)N(C)C)c2)n1-c1cc(OC)ccc1OC | -3 | 2 | 53* | -26
COc1cc(C(=O)Nc2cccc(-c3nc4ncccc4o3)c2C)cc(OC)c1OC | 8 | 2 | -5 | 38
O=C(CN1CCN(Cc2ccc3c(c2)OCO3)CC1)Nc1ccc2c(c1)OCO2 | 16 | 1 | 92* | 14
Cc1ccc(S(=O)(=O)/N=C(\N)Nc2nc(C)c3ccccc3n2)cc1 | 4 | 5 | 2 | 32
CCC(C)NC(=O)COc1ccc(OCc2ccccc2)cc1 (stereo unspecified) | 19 | 1 | -6 | -5
C=CCNC(=O)CSc1nnc(-c2ccccc2Br)n1-c1cccc(C(F)(F)F)c1 | -13 | 3 | 79* | 5
CCn1cc(C(=O)O)c(=O)c2cc(F)c(N/N=C/c3ccccc3)cc21 | 15 | 2 | 15 | 103*
CCCC(=O)OCCNc1cc(SCCC(=O)OC)c2nonc2c1[N+](=O)[O-] | 5 | 1 | 16 | 2
CCOC(=O)c1c(NC(=O)C(C)N2CCN(C(=O)c3ccco3)CC2)sc2c1CCCC2 (stereo unspecified) | 70* | 0 | 40 | 47
